FECH block: human FECH heme synthesis enzyme inhibition; 20,000 compounds, 3.3% hits; P22830; calls only at 10 µM (by protocol); purified FECH, Ni-mesoporphyrin absorbance 550 nm;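 active means enzyme reaction rate more than 3 SD below the solvent-only control wells on the same plate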;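 further: lower slope than DMSO wells means FECH inhibition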
Target sequence (P22830 whole entry, looked up): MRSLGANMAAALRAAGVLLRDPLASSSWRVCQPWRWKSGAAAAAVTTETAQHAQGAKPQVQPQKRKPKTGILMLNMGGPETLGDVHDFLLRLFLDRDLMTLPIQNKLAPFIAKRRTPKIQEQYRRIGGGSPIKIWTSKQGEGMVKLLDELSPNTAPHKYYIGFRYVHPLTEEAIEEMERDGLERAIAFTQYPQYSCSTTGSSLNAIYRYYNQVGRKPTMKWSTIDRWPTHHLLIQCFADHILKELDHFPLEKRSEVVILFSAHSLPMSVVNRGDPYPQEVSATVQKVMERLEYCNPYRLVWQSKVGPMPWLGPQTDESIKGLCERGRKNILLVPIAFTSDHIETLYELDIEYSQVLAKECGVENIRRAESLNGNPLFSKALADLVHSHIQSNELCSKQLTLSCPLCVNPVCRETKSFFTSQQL
The depositor's hits bear a star. The sample as a whole holds a higher share of hits than the screen did.

`O=C(CN1CCCN(Cc2ccc(Cl)cc2)S1(=O)=O)Nc1cccc(Cl)c1` gave FECH block active.
For O=S(=O)(NCc1ccccc1)NCC(CO)Cc1ccsc1 (stereo not drawn) the results were FECH block inactive.
For COc1ccc(Nc2c(-c3ccc4c(c3)CCCC4)c(=O)c2=O)c(OC)c1 the results were FECH block active.
For Cc1cccc(C(=O)N(C)Cc2ccccc2C(F)(F)F)n1 the results were FECH block inactive.
Screening Cc1ccc(S(=O)(=O)NCc2nc3cccnc3n2Cc2ccccc2Cl)c(C)c1 returned FECH block inactive.
`Cc1cc(C)n2nc(CN(c3cccc(Cl)c3)S(=O)(=O)c3ccccc3)nc2n1` gave FECH block inactive.
CC1CCCCN1S(=O)(=O)c1cc2c(cc1Cl)NC(=O)CO2 (stereo not drawn) was read as FECH block inactive.
Cc1cccc(N(Cc2nc3nc(C)cc(C)n3n2)C(=O)c2ccc(F)cc2)c1 was read as FECH block active.
O=C(Nc1nc2c(s1)CCCC2)c1cccc(CN2CC[C@H](O)C2)c1 was read as FECH block inactive.
Screening Cc1cc(=O)oc2cc(CN3CCN(C(=O)c4ccccc4)CC3)ccc12 returned FECH block inactive.
Screening O=c1cc(CNc2ccccc2Cl)nc2nc(NCc3ccccc3)[nH]n12 returned FECH block active.
`Cc1cc(C)n(CC(C)NCC(=O)Nc2cnccn2)n1` (stereo not drawn) gave FECH block inactive.
O=C(NCc1ccccc1)c1nc[nH]c1C(=O)N1CCCCCC1 was read as FECH block inactive.
`CCc1c(C)nc2ncnn2c1Sc1ccc(NC(=O)NCc2ccc(C)cc2)cc1` gave FECH block active.
Screening Cc1cccc(-c2nc3nc(CN4CCN(c5ccc(F)cc5)CC4)cc(=O)n3[nH]2)c1 returned FECH block inactive.
Screening CCc1ccc2c(c1)-c1ccccc1S(=O)(=O)N2CC(=O)NCCCn1ccnc1 returned FECH block active.
Screening CCCN1CCC(Cc2noc(C3(N)CCCC3)n2)CC1 returned FECH block inactive.
Screening COc1ccccc1-n1nc(CC(C)C)nc1C(C)n1ccnc1 (stereo not drawn) returned FECH block active.
Screening CCOc1ccccc1N(Cc1nc2nc(C)cc(=O)n2[nH]1)C(=O)COc1ccccc1 returned FECH block inactive.
O=C(CCNCC1OCCc2ccccc21)Nc1cccnc1 (stereo not drawn) was read as FECH block inactive.
For CN1CC2(CCN(Cc3cncn3C3CCCCC3)C2)OC1=O (stereo not drawn) the results were FECH block inactive.
CCCNC(=O)c1ccccc1NC(=O)CN1c2ccc(C(C)C)cc2-c2ccccc2S1(=O)=O was read as FECH block inactive.
O=C1NCC2(CCCN(C(=O)c3cc(F)cc(Cl)c3)C2)O1 (stereo not drawn) was read as FECH block inactive.
Screening CCN(CCn1cccn1)C(=O)c1cnc(C)nc1 returned FECH block inactive.
Screening O=C(NCCc1nc2cccnc2n1C1CCCCC1)NCC1CCCO1 (stereo not drawn) returned FECH block inactive.
`Cc1ccc(Nc2nc(N3CCOCC3)nc3c2cnn3-c2ccccc2)cc1C` gave FECH block inactive.
`O=c1c2c(nc3nc(CNc4ccccc4Cl)[nH]n13)CCC2` gave FECH block inactive.
Screening CCOc1ccc(C(=O)NC2CC(=O)N(c3ccc(OC)cc3)C2)cc1 (stereo not drawn) returned FECH block inactive.
CN(C)C(=O)N1CCC(N2CCCC(C(=O)NCc3ccccn3)C2)CC1 (stereo not drawn) was read as FECH block inactive.
Screening CCc1c(C)nc2ncnn2c1Sc1ccc(NC(=O)Nc2ccc(C)cc2C)cc1 returned FECH block inactive.
CC(C)c1nc(CNC(=O)c2cc(COc3ccccc3)[nH]n2)cs1 was read as FECH block inactive.
`CN1CCCC(CCNC(=O)Cn2[nH]c(=O)ccc2=O)C1` (stereo not drawn) gave FECH block inactive.
Screening CCc1cn[nH]c1C1CCCN(C(=O)c2cc(C(C)C)n3ncnc3n2)C1 (stereo not drawn) returned FECH block inactive.
`CNC(=O)c1ccc(Cn2c(=O)c3cc(OC)c(OC)cc3n(CC(=O)N3CCCCC3C)c2=O)cc1` (stereo not drawn) gave FECH block inactive.
CC1(C)CC(NC(=O)c2nc[nH]c2C(=O)NCc2ccccn2)CC(C)(C)N1 was read as FECH block inactive.
`Cc1ccccc1N1C(=O)N(Cc2ccc(C(C)(C)C)cc2)c2ccccc2S1(=O)=O` gave FECH block inactive.
For Cc1ccc(NCc2cc(=O)n3[nH]c(-c4ccccc4C)nc3n2)cc1Cl the results were FECH block inactive.
CNC(=O)c1ccc(Cn2c(=O)c3cc(OC)c(OC)cc3n(CC(=O)N3CCC(C)CC3)c2=O)cc1 was read as FECH block active.
For CCCc1cc(=O)n2[nH]c(CNc3cccc(Cl)c3)nc2n1 the results were FECH block active.
Screening Cc1nc(C(C)C)cc(N(C)Cc2ncccc2C)n1 returned FECH block active.
Cc1ccc2c(c1)C(CC(=O)NCCc1cn3nc(C)sc3n1)C(=O)N2 (stereo not drawn) was read as FECH block inactive.
COc1nc2ccccc2cc1-c1cc(C)ccc1OCC(N)=O was read as FECH block inactive.
Cc1ccn2c(=O)cc(COc3cccc(NC(=O)COc4ccccc4Cl)c3)nc2c1 was read as FECH block inactive.
CCOC(=O)CCc1c(C)nc2nc(CNc3ccccc3OC)[nH]n2c1=O was read as FECH block inactive.
CNc1nc(CN2CCOC(c3ccc(Cl)c(Cl)c3)C2)cs1 (stereo not drawn) was read as FECH block inactive.
For CCOC(=O)Cc1ccc(NC(=O)Nc2c(C)nc3nc[nH]n3c2=O)cc1 the results were FECH block inactive.
For COc1ccc(OC)c(S(=O)(=O)N2CCN(Cc3nc4cccnc4n3-c3ccc(C)cc3)CC2)c1 the results were FECH block inactive.
For CCN(CC)S(=O)(=O)N1CCC(C(=O)Nc2ccc3sc(NC(=O)C(C)C)nc3c2)CC1 the results were FECH block inactive.
For O=S(=O)(NCCCc1nc2ccccc2s1)NCc1ccccc1 the results were FECH block inactive.
Screening O=C(CN1CCCN(Cc2ccccc2)S1(=O)=O)Nc1cccc(Cl)c1 returned FECH block inactive.
`CC(C)(C)c1ccc(-c2nc3nc(CNc4ccc(F)cc4)cc(=O)n3[nH]2)cc1` gave FECH block active.
`CCCN(CCC)c1ncc(NS(=O)(=O)c2cc(Cl)ccc2OC)cc1C(=O)O` gave FECH block inactive.
For Cc1cnn(-c2cnn(CCO)c2)c1 the results were FECH block inactive.
CCOC(=O)c1c(NC(=O)c2cccs2)sc2c1CCN(C(C)C)C2 was read as FECH block inactive.
O=C(NCCN1CCCCCC1)c1cccn1-c1nnc(N2CCCCC2)s1 was read as FECH block inactive.
Screening COc1cccc(-n2cnnc2C(c2ccccc2)c2ccccc2)c1 returned FECH block inactive.
For NC(=O)c1cnc2n1CCN(C(=O)CCN1CCCCO1)C2 the results were FECH block inactive.

Bioassay records as filed in PubChem.
